# Only a selection was taken, and hits are over-represented in it overall.
# KDM5B inhibitor: KDM5B demethylase inhibition; Q9UGL1; KDM5B demethylase, FDH-coupled NADH fluorescence (FDH is formaldehyde dehydrogenase); Potency, µM (doses to about 57.7 µM), actives largely listed as inhibitors; actives 2.6% (n = 220,000); active = well fitted inhibition curve with a large enough effect; note: 0% is about no effect; nearly all actives have a fitted effect of over 70% in size
# Target sequence (Q9UGL1 whole entry, looked up): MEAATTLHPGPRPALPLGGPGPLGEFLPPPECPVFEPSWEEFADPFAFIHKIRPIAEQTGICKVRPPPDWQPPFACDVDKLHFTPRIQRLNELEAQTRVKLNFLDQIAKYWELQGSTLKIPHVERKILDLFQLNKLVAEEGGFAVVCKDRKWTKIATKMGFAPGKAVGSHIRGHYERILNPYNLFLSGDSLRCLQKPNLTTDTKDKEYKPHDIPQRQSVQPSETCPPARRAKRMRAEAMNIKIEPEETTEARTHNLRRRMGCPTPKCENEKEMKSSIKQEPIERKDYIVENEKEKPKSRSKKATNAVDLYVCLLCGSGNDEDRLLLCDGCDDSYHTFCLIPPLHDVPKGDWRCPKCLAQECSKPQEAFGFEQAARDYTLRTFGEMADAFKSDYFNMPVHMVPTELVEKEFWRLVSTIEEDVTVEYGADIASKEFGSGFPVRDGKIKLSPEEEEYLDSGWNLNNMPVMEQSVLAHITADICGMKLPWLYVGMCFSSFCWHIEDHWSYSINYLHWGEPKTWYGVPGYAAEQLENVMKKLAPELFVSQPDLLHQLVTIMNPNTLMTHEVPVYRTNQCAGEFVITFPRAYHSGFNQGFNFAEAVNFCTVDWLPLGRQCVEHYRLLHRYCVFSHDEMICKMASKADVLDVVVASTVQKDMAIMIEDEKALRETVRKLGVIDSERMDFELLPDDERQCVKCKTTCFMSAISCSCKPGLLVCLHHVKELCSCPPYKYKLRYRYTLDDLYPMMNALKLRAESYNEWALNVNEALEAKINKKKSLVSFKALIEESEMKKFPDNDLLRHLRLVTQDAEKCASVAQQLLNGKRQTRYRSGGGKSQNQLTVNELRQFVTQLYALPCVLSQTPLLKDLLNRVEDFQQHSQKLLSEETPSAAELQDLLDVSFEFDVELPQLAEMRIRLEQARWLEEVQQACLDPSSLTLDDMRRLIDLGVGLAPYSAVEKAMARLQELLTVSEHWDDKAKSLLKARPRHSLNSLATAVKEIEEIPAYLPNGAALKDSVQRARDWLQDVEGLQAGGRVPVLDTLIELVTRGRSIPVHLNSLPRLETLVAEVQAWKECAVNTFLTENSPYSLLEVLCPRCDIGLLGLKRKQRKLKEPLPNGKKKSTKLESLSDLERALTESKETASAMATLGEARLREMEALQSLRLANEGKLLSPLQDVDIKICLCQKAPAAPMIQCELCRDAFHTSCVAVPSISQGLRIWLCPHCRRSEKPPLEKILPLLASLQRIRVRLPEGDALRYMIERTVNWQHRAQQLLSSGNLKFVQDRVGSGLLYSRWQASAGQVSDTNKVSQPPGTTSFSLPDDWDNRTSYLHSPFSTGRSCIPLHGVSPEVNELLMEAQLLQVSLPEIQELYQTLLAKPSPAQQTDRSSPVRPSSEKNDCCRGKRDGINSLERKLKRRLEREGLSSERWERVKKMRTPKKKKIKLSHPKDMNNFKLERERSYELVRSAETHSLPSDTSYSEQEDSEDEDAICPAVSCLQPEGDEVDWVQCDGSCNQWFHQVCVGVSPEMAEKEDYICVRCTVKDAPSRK
#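 Compound dilutions met 200 nM (final) KDM5BΔAP for 10 min at room temperature before substrate addition. The substrate mix held 12.5 µM H3K4me3 with cofactors 25 µM α-ketoglutarate and 50 µM Fe²⁺. NADH signal gain over 30 min defined activity.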
# The depositor's hits bear a star; i = inactive. Potency is the fitted concentration of half-maximal effect.
SMILES,KDM5B inhibitor
CCc1nc2nccc(-c3ccc4c(c3)OCCCO4)n2n1,28µM*
O=C(O)Cn1ccc2cc(OCCc3cccc(-c4cccc(F)c4)c3)cnc21,40µM*
CNC(=O)CN(C)C(=O)c1ccc(N2CCNCC2)c(NS(=O)(=O)c2ccc(C)c(C)c2)c1,i
CCc1nc(-c2c3n(c(=O)n(Cc4ccccc4F)c2=O)CCCC3)no1,i
COc1ccc(NC(=O)C(c2ccc(OC)cc2)N(Cc2ccco2)C(=O)Cc2cccs2)cc1 (centres undefined),i
CC(=O)Nc1cccc(NC(=O)C2CCN(c3nc4ccccc4o3)CC2)c1,i
Cc1cc(NC(=O)CN2CCN(c3nccs3)CC2)no1,i
COC(=O)c1cccc(NC(=S)N[C@H]2CO[C@H]3[C@@H]2OC[C@H]3OC(=O)Nc2ccccc2)c1,i
COc1ccc(OC)c(S(=O)(=O)N2CCN(C(=O)NC3CCCC3)CC2)c1,i
COc1ccc(C(=O)Nc2oc3ccccc3c(=O)c2-c2ccc(OC)c(OC)c2)cc1,i
CCOC(=O)c1ccccc1NC(=O)c1ccc(N2CCCCS2(=O)=O)cc1Cl,i
N[C@@H](Cc1ccc(O)cc1)C(=O)N1CCc2c(nc(-c3cccnc3)[nH]c2=O)C1,i
O=C(c1cnccn1)N1CCC([C@@H]2CNC[C@H]2CO)CC1,14µM*
CCCN(C)c1nccnc1OC1CCN(C(=O)Cc2ccccc2OC)C1 (centres undefined),i
COc1ccc(Nc2cc(C)nc3nc(-c4ccc(C)cc4)nn23)c(OC)c1,i
Oc1ccccc1OCCOCCOCCOc1ccccc1O,i
CCn1ccnc1C1CCN(c2nc3ccccc3o2)CC1,i
O=C(NCC(F)(F)F)c1cccnc1Nc1cccc(C(F)(F)F)c1,i
CN(C)C(=O)CN1CCN(C(C(=O)O)c2c[nH]c3ccc(OCC#N)cc23)CC1 (centres undefined),i
COc1ccc2c(C)c(CCC(=O)Nc3c(C)cccc3C)c(=O)oc2c1,i
CC(C)c1noc(-c2cccn3c(CNC(=O)C4CC4)nnc23)n1,28µM*
O=C(CSc1nnc(-c2c[nH]c3ccccc23)o1)N1CCNC1=O,i
O=C1NCCCCCCN(C(=O)c2ccco2)[C@H]2CCC[C@@H]12,i
Cn1c(=O)c2ccnn2c2ccc(C(=O)Nc3ccc(N4CCOCC4)cc3)cc21,i
COC(=O)CCC(NC(=O)C12CC3CC(CC(C3)C1)C2)C(=O)OC (centres undefined),i
SMILES,KDM5B inhibitor
CCc1ccc(CNC(=O)c2cnccn2)s1,i
CCOC(=O)c1c(C)c(C(=O)Nc2ccc(F)c(Cl)c2)c(C)n1C,i
Cc1ccc(CNC(=O)c2cnn(C)c2-n2cccc2)s1,i
Cc1ccc2nc(C)c(C(=O)NC3CCN(Cc4ccccc4)CC3)cc2c1,i
Cc1ccccc1-c1noc(-c2ccccc2C(=O)NCc2ccco2)n1,i
C=CCNC(=S)N/N=C1/CCC=C1CCCCC,i
CCOc1ccc(NC(=O)CCNc2c(C)nc3cnccn23)cc1,20µM*
CC(C)c1ccc2oc(=O)cc(CN3CCN(CCO)CC3)c2c1,i
Cc1cc(C(=O)NCc2cccnc2N(C)C)no1,i
CN1CCc2[nH]cnc2C12CCN(C(=O)c1cccc(-n3cccn3)c1)CC2,i
CC(C)OC(=O)N1CCC(COc2ccc3c(cnn3CCC(=O)O)c2)CC1,i
Cc1cccc(N2CCN(CC(=O)NC(=O)NCC(F)(F)F)CC2)c1C,i
Cc1cc(C(F)(F)F)nc(CCNC(=O)C2CC3(CCNCC3)CN2)n1 (centres undefined),i
O=S(=O)(c1ccccc1)c1cnc2cc3c(cc2c1N1CCN(c2ccccc2)CC1)OCCO3,i
COc1cc(/C=C(/C#N)c2nc3ccccc3o2)ccc1O,i
O=C(CCNc1c(-c2ccc(F)cc2)nc2cnccn12)N1CCCCC1,22µM*
O=C(Cn1nnc(-c2ccc(Cl)cc2)n1)NCc1ccc(F)cc1,i
O=C(NC1CCNCC1)c1cc(C2CC2)nc2c1c(C1CCCN1)nn2-c1ccccc1 (centres undefined),i
Cc1nc(-c2ccc3c(c2)Cc2ccccc2-3)cs1,i
Cc1ccc(-c2nnc(C3CN(C(=O)C4CCCCCC4)CC34CCOCC4)o2)cc1 (centres undefined),i
O=C(CSCc1ccccn1)N(Cc1ccsc1)C1CC1,i
CCn1nccc1C(=O)N1CCC(Nc2nccnc2OC)CC1,28µM*
O=C(NCCn1ccn2nc(-c3ccc(F)cc3)cc2c1=O)c1cccc2[nH]ccc12,28µM*
O=C(c1cn[nH]c1-c1ccc(F)cc1)N1CCCCC1,i
CC(OC(=O)Cc1n[nH]c(=O)c2ccccc12)C(=O)c1ccc2c(c1)CCC2 (centres undefined),i
SMILES,KDM5B inhibitor
CCN(C(=O)c1cnc(N2CCOCC2)c2ccccc12)c1ccccc1C,i
CCOC(=O)c1cnc(SCc2nc(-c3ccccc3C)oc2C)nc1N,i
CCc1nc2nccc(-c3ccc(Br)s3)n2n1,i
CSc1ccc(/C=C2\N=C(c3ccc(C)cc3)OC2=O)cc1,i
C=CCNC(=O)N[C@H]1C[C@H]2C(=O)Nc3ccc(/C=C/c4ccc(OC)cc4)cc3C(=O)N2C1,22µM*
CC(C)CNC(=O)CSc1nnc(-c2nn(Cc3ccccc3)c(=O)c3ccccc23)o1,i
Cc1oc2ncnc(N3CCOCC3)c2c1C(=O)NCC1CCN(CCc2ccc(F)cc2)CC1,i
CC(=O)c1cc(Cl)c(C)cc1O,i
COc1ccc(-c2nc(C3CC3)nc3c2CCN([S+](=O)([O-])c2cccc(OC)c2)CC3)cc1,i
Cc1cccc(-c2ccc3c(c2)C(=O)N2C[C@H](O)C[C@H]2C(=O)N3)c1C,i
O=c1oc2ccccc2c(NC2CCCCC2)c1NS(=O)(=O)c1ccccc1,i
CN(C(=O)c1ccc(I)cc1)C1CCCCC1,i
O=C(Nc1cccc(Cl)c1F)c1cc(S(=O)(=O)N2CCOCC2)c(Cl)cc1Cl,i
CN1CCC2(C1)CN(CC1CCOCC1)c1ccc(C(=O)NCCc3ccccc3)cc12 (centres undefined),32µM*
CCCCCn1nc(C(=O)N2CCN(c3ccccn3)CC2)c2ccccc2c1=O,i
COc1ccccc1-c1ccnc(N[C@H]2CO[C@H]3[C@@H]2OC[C@@H]3NC(=O)N2CCOCC2)n1,25µM*
CCC1CCc2sc(C(=O)NCc3csc(-c4ccccc4)n3)cc2C1 (centres undefined),i
COc1ccc(CNC(=O)c2nc(-c3ccccc3OC)cc3c2ccn3C)cc1OC,i
O=c1[nH]c2ccc(-c3csc(Nc4ccccc4F)n3)cc2o1,i
O=C(NCCN1CCCCCC1)c1n[nH]c(=O)c2ccccc12,i
Cc1noc(-c2ccn3c(CNC(=O)c4ccc(C)c(F)c4)nnc3c2)n1,3.5µM*
CCOc1ccccc1-c1noc(-c2nnn3c2COC(c2ccc(C)cc2C)C3)n1 (centres undefined),i
Cc1oc(-c2ccccc2)nc1CNC(=O)Nc1ccc(F)cc1,i
O=C(CSc1nc2ccccc2c(=O)n1CCCN1CCOCC1)c1ccc2ccccc2c1,i
